Calls of active or inactive are those of the source. The calls were made as follows: active = hit-call score of the fitted dose curve at least 0.9, where 1 is the maximum; inactive = score below 0.9.
These molecules were tested on Monokine induced gamma interferon (MIG), CXCL9 (gene 4283) (assay: BSK_SAg_MIG: BioMAP Diversity Plus: SAg Assay for Monokine induced gamma interferon (MIG) Biomarker Activity (AID 2283092)). Conditions: primary human HUVEC with PBMC; actives raise or lower the signal.
Method in brief: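 HUVEC plus human PBMC co-culture, chemicals dosed and MIG (CXCL9) quantified by ELISA at 24 h. Bidirectional curve fitting against DMSO as negative control and baseline, so both gain and loss of signal count as activity.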

Structure (SMILES)	outcome	AC50
CN(C)c1nc(=O)n(C2CCCCC2)c(=O)n1C	inactive	–
O=C(NC(=O)c1c(F)cccc1F)Nc1cc(Cl)c(OC(F)(F)C(F)F)c(Cl)c1	inactive	–
CCCCCCOC(=O)c1ccccc1C(=O)OCCCCCC	inactive	–
O=S(=O)(O)C(F)(F)C(F)(F)C(F)(F)C(F)(F)F	inactive	–
Cc1ccc(O)c(C)c1	inactive	–
CCCCCCCCCC[N+](C)(C)CCCCCCCCCC	–	3.59 µM (active)
CC1=C2C[C@H]3[C@@H](CC=C4C[C@@H](O)CC[C@@]43C)[C@@H]2CC[C@]12O[C@@H]1C[C@H](C)CN[C@H]1[C@H]2C	inactive	–
c1ccc(-c2ccccc2)cc1	inactive	–
O=C(N[C@H]1CN2CCC1CC2)c1cc2ccoc2cn1	inactive	–
CN(C)CCO	inactive	–
ClC1=C(Cl)[C@]2(Cl)[C@@H]3[C@H]4C[C@H]([C@@H]5O[C@H]45)[C@@H]3[C@@]1(Cl)C2(Cl)Cl	inactive	–
COc1ccc(O)c(C(C)(C)C)c1	inactive	–

Reference: PubChem BioAssay (EPA / NIEHS)
